Holding throughout (parameters): scale not given: direction of the effect not stated beside the values
The target of experiment [1] is Protein translocase subunit SecA (Escherichia coli (strain K12)) (UniProt P10408). In words: Assay to Identify E. coli SecA ATPase Inhibitors. Format: functional. To be noted: 30 µM.
Experiment [2] deals with T1, Ubiquitin-activating enzyme e1, putative (Leishmania donovani (strain BPK282A1)) (UniProt E9BSI1).
T1 sequence (whole entry): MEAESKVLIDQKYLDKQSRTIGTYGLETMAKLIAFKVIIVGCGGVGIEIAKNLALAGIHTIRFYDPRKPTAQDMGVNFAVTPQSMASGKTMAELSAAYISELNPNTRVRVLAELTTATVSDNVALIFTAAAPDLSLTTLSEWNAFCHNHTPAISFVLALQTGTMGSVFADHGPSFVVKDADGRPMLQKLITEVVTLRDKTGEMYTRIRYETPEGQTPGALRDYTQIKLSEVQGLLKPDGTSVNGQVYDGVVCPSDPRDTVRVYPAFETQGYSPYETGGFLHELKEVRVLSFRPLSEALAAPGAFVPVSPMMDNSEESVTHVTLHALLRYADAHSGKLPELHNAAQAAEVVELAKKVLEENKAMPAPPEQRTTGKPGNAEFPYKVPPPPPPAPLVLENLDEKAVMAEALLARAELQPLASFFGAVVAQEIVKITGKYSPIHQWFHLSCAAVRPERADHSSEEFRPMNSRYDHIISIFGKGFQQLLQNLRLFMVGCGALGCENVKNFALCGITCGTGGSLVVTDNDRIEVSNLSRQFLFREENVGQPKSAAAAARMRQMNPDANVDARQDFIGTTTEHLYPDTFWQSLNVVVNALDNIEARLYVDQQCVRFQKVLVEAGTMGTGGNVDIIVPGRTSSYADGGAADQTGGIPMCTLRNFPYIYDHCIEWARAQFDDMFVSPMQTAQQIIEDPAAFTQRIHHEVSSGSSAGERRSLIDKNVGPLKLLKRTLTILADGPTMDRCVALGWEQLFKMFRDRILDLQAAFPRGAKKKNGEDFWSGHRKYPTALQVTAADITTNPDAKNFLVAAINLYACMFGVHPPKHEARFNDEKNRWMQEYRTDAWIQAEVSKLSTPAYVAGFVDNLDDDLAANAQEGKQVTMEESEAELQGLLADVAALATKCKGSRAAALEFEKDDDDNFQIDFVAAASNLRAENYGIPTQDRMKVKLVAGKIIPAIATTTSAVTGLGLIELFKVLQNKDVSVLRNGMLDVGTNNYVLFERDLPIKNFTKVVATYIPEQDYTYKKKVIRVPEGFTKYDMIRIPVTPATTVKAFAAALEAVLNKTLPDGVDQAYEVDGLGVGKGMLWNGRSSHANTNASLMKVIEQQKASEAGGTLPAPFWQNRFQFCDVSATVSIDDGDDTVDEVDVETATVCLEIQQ
In words: Leishmania donovani Ubiquitin Activating Enzyme (LdE1). Format: functional. Conditions: 30 µM.

In experiment [3] the target is Sialic acid-binding Ig-like lectin 9 (Homo sapiens) (UniProt Q9Y336). Nature of the experiment: Hs-Siglec9 ALPHAscreen SOP 20170721. Conditions: 10 µM.
Sequence of Sialic acid-binding Ig-like lectin 9 (Homo sapiens) (Q9Y336 whole entry): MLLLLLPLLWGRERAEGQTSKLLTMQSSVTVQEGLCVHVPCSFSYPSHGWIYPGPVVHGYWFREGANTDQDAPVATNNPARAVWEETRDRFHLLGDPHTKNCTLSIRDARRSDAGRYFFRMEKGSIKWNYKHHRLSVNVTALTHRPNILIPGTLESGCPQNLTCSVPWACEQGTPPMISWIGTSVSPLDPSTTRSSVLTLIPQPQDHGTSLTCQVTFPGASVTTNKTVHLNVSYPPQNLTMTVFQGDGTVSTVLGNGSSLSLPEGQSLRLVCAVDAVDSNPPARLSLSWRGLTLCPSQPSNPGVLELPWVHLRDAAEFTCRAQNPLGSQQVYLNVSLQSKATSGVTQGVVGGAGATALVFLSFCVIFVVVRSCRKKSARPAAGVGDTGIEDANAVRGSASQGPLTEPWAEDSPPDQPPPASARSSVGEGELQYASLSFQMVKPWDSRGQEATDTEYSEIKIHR
The test system of a further experiment is Trypanosoma cruzi. Nature of the experiment: Trypanosoma cruzi phosphomannomutase and mannose-1-phosphate guanylyltransferase assay. Format: functional. Conditions: 10 µM.
The target in experiment [4] is T2, Arginase-2, mitochondrial (Homo sapiens) (UniProt P78540).
T2 sequence (whole entry): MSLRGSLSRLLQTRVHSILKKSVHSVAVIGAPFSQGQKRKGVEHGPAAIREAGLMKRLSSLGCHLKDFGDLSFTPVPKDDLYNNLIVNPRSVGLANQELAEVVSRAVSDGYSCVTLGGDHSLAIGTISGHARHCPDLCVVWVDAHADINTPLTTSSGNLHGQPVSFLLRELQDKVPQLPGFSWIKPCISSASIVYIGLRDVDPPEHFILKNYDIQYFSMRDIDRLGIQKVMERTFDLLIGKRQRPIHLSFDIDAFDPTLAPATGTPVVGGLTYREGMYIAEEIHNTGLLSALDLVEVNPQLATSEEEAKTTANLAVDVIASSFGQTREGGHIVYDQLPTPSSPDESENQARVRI
In words: in vitro enzyme assay to detect the production of urea directly proportional to the activity of Arginase II. Note: in the data most compounds retested in dose-response had high values. Format: functional. Conditions: 33.3 µM.

Experiment [5] deals with T3, Proteasome subunit beta (Trypanosoma cruzi) (UniProt O96673).
T3 sequence (whole entry): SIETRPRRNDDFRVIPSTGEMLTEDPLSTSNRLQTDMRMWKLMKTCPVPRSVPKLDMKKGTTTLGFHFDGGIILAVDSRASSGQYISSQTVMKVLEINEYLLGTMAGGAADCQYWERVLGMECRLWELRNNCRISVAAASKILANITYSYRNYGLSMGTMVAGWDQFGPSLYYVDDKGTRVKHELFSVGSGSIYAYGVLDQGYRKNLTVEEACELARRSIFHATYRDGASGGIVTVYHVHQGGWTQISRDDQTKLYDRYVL
Nature of the experiment: Trypanosoma cruzi proteasome chymotrypsin-like activity (TcProtChymo) assay. Note: in the data most compounds retested in dose-response had high values. Format: functional. Conditions: 9.37 µM.

The next experiment is filed under the species Homo sapiens. Nature of the experiment: To identify inhibition of the IFN signalling (Jak-Stat) pathway via expression of an eGFP reporter gene under the control of an IFN-stimulated response element (ISRE) containing MxA promoter. Format: functional. To be noted: 30 µM.
For experiment [6], the target named is T4, Tyrosyl-tRNA synthetase, putative (Trypanosoma cruzi (strain CL Brener)) (UniProt Q4DSP6).
T4 sequence (whole entry): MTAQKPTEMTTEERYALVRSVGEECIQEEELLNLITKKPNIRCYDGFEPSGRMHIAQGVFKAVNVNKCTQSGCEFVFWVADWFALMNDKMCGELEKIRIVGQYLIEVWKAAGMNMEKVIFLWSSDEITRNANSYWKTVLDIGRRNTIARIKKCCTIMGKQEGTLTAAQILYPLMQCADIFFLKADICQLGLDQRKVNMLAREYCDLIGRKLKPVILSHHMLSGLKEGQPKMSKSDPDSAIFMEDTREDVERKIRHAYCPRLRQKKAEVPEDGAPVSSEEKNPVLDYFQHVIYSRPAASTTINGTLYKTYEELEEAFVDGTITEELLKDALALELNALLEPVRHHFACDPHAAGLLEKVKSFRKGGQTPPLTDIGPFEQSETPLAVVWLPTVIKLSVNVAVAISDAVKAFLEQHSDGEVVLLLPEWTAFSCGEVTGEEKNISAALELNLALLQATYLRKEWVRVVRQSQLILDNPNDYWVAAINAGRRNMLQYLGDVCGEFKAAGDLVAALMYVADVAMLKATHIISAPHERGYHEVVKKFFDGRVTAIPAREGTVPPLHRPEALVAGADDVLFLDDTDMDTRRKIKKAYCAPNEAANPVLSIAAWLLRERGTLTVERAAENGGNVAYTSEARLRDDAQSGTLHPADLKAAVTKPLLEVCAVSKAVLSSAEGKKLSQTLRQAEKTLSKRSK
Nature of the experiment: Trypanosoma cruzi tyrosyl tRNA synthetase (TcYRS) _High Tyrosine SOP. Note: in the data most compounds retested in dose-response had high values. Format: functional. To be noted: 30 µM.

Experiment [7] has as its target T4, Tyrosyl-tRNA synthetase, putative (Trypanosoma cruzi (strain CL Brener)). In words: Trypanosoma cruzi tyrosyl tRNA synthetase (TcYRS) SOP. Format: functional. To be noted: 30 µM.
Experiment [8] has as its target Chromo domain-containing protein 1 (Saccharomyces cerevisiae (strain ATCC 204508 / S288c) (Baker's yeast)) (UniProt P32657). In words: ScCHD-1 Enzyme Inhibition Assay. Note: in the data most compounds retested in dose-response had high values. Conditions: 30 µM. Format: functional.

This note sets out measurements from ChEMBL document CHEMBL3988442, “University of Dundee, Small-Polar-MMV Screening Library” (2021).

For some assays here: Entries with a potency or affinity are not part of this list.

Sequence of Protein translocase subunit SecA (Escherichia coli (strain K12)) (P10408 whole entry): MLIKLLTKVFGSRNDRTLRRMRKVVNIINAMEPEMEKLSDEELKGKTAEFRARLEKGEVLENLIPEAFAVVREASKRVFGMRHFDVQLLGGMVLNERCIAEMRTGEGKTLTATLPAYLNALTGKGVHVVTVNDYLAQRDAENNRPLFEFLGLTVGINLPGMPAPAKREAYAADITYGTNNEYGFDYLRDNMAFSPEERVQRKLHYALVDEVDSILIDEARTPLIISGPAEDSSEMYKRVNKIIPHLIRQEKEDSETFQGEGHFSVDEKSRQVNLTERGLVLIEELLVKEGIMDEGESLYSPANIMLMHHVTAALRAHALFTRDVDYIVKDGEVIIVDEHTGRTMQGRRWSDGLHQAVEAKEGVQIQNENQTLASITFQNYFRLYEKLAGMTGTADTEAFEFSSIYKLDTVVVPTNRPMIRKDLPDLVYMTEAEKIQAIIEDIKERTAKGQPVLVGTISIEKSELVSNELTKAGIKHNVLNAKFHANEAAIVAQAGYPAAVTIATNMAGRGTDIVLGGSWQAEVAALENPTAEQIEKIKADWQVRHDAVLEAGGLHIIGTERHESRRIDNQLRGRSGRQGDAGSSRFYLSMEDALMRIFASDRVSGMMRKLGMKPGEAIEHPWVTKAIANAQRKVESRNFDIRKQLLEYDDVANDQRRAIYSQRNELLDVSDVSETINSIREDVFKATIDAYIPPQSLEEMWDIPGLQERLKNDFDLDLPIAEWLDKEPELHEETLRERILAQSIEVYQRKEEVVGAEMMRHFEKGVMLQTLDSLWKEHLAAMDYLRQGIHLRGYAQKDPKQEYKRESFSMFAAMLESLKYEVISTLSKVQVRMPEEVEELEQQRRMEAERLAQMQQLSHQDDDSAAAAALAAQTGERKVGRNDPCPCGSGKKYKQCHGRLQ
Sequence of Chromo domain-containing protein 1 (Saccharomyces cerevisiae (strain ATCC 204508 / S288c) (Baker's yeast)) (P32657 whole entry, the tested form may be a part): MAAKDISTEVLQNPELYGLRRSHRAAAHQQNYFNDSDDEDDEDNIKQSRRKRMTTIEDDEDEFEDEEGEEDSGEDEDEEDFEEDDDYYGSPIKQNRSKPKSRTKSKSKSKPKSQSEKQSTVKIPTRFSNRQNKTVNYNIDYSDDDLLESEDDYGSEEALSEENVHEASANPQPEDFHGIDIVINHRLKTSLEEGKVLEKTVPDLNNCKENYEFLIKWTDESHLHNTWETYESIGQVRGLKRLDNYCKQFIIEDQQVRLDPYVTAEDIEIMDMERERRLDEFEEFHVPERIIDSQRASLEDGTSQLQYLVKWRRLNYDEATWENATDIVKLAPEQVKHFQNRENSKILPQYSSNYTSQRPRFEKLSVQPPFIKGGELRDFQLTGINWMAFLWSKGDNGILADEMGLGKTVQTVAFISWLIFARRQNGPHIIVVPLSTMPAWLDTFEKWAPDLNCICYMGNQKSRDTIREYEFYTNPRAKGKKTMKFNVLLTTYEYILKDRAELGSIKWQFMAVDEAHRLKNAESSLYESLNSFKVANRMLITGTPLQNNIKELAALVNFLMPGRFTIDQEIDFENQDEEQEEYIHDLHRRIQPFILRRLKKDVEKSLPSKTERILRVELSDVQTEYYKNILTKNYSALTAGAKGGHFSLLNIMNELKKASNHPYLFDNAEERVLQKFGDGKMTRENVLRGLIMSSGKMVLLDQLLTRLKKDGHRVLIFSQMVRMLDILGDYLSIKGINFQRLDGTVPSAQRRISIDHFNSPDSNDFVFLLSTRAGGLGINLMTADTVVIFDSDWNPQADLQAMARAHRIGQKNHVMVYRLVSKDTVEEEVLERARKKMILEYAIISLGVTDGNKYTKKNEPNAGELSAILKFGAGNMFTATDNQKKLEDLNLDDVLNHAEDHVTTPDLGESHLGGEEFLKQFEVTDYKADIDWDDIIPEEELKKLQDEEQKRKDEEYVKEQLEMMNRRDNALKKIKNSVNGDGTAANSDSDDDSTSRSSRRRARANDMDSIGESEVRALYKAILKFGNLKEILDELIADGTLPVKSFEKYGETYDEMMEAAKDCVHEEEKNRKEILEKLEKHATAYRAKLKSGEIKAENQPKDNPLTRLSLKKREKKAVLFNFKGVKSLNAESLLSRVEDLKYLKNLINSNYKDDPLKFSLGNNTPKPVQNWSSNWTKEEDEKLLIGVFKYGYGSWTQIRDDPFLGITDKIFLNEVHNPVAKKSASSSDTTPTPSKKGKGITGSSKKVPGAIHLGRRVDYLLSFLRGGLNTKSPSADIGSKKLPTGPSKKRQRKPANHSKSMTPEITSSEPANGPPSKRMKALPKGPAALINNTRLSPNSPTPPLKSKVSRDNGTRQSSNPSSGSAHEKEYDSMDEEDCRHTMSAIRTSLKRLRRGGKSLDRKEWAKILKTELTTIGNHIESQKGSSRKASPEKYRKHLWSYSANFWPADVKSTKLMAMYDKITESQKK

Turning to `O=C1CC(c2ccco2)c2sc(C(=O)O)c(-c3ccccc3)c2N1` (stereo not given), the Percent Effect was -3.7% in [1]; 18.9% in experiment [2]; 68.7% in experiment [3]; 2.23% in the experiment on Trypanosoma cruzi; -3.85% in [4]; 27.7% in experiment [5]. For the same compound, the Percent Effect in the experiment listed under Homo sapiens was -0.84%; in experiment [6], 7.98%; in [7] it was 17.1%; in [8], 44.8%.
For `O=C(c1cnco1)N1CCCC(Cc2nccs2)C1` (stereo not given), the Percent Effect in experiment [1] is -3.28%; in experiment [2], 14.7%; in [3], 5.58%; in the experiment with Trypanosoma cruzi, 0.395%; in experiment [4], 4.87%; in [5] it was 19.1%. Moreover, the Percent Effect in the experiment listed under Homo sapiens was -17.7%; in experiment [6] it was 7.41%; in experiment [7], 15%; in experiment [8] it was -20.4%.
For the compound `CCC1c2ccsc2CCN1C(=O)NCc1cc[nH]n1` (stereo not given), the Percent Effect is -7.17% in experiment [1]; 7.69% in experiment [2]; -4.75% in experiment [3]; -4.79% in the experiment with Trypanosoma cruzi; 0% in experiment [4]; 7.25% in experiment [5]. The Percent Effect in the experiment listed under Homo sapiens was 21.4%; in [6] it was 2.39%; in experiment [7] it was 6.02%; in experiment [8], -1.84%.
Consider `CN(C)c1ccccc1C(=O)N1C[C@@H](CN2CCCCC2)[C@@H](CO)C1`, for which the Percent Effect was -7.49% in [1]; 2.7% in experiment [2]; 6.19% in experiment [3]; 7.27% in the experiment with Trypanosoma cruzi; -5.25% in experiment [4]; 16.6% in [5]. In addition, the Percent Effect is -22.6% in the experiment listed under Homo sapiens, 3.72% in experiment [6], 12.2% in experiment [7] and -3.83% in experiment [8].
Regarding `Cn1ccc(C(=O)NCc2cccc(N3CCCCC3=O)c2)cc1=O`, the Percent Effect in experiment [1] is 2.38%; in [2] it was 13%; in [3], 8.44%; with Trypanosoma cruzi, -0.373%; in experiment [4] it was -2.66%; in experiment [5], 27.5%. The Percent Effect in the experiment filed under Homo sapiens was 14.9%; in experiment [6], 9.8%; in experiment [7] it was 21.2%; in [8] it was -9.09%.
For the compound `CC(Cn1cccn1)NC(=O)Cc1cccs1` (stereo not given), the Percent Effect in experiment [1] is -0.712%; in experiment [2], 16%; in experiment [3] it was 1.17%; in the experiment on Trypanosoma cruzi, 3.41%; in [4], 3.99%; in experiment [5], 6.36%. Further, the Percent Effect in the experiment listed under Homo sapiens was 28.8%; in experiment [6], 0.526%; in experiment [7], 7.69%; in [8] it was -16%.
Consider `CC(C)n1ccnc1CN1CCCN(C(=O)c2cc(Cl)c[nH]2)CC1`, for which the Percent Effect is -0.854% in experiment [1]; 10.3% in experiment [2]; -9.31% in experiment [3]; -3.1% in the experiment with Trypanosoma cruzi; 11.5% in experiment [4]; 16.1% in experiment [5]. For the same compound, the Percent Effect in the experiment filed under Homo sapiens was 10.8%; in experiment [6] it was 6.22%; in experiment [7], 18.1%; in [8] it was -3.25%.
As to `Cc1cccc(CN2C[C@@H]3COC[C@]3(CNC(=O)N3CCCC3)C2)n1`, the Percent Effect in experiment [1] is -4.34%; in experiment [2], -1.3%; in [3], 12.9%; in the experiment on Trypanosoma cruzi it was -3.02%; in [4], -4.86%; in [5], 4.68%. The Percent Effect in the experiment listed under Homo sapiens came out at 1.04%; in [6], 3.68%; in [7], 5.13%; in [8], 1.29%.
